Screening data deposited in PubChem by Broad Institute.
A selection: hits, their analogues and other compounds. The true share with any hit is near 6.7%.
Pf Dd2 growth: P. falciparum Dd2 growth inhibitors, primary screen, SYBR Green fluorescence, single dose replicates; 72 h; active compounds read low; activity change, % at 10 µM; actives 2.3% (n = 94,000); AID 1159554, 2015; in the data active = activity change below about -80%; inconclusive = no clear call, values can overlap the other calls
C diff growth: C. difficile growth inhibitors, primary screen, HTS; Clostridium difficile clinical isolate growth, OD600, 24 h; active compounds read low; growth activity, negative = inhibition, % at 16 µg/mL (by protocol); actives 0.25% (n = 86,000);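 active = mean growth activity at or below -80% and every replicate also at or below -80%; inconclusive = mean at or below -80% but some replicate above -80%; inactive = mean growth activity above -80%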;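 also: 0% = DMSO wells and -100% = levofloxacin 16 µg/mL wells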
T cruzi growth-1: T. cruzi intracellular proliferation inhibitors, primary screen, cell-based, beta-gal Tulahuen parasites, NIH3T3 host, luminescence. inhibition, % at 8.34 µM. T. cruzi beta-gal in NIH3T3, GalScreen luminescence, 90 h. AID 624255, 2012. actives 5.9% (n = 77,000);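 active = mean inhibition above about 93%, with at least 55% of replicates each passing it, limit read from the data, passing the limit was not always enough; inconclusive = only one of those two conditions holds; inactive = neither condition holds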
T cruzi growth-2: T. cruzi intracellular proliferation inhibitors, confirmation, cell-based, NIH3T3 host, beta-gal parasite, luminescence, cherry-pick | shares compounds with T cruzi growth-1 | T. cruzi beta-gal in NIH3T3, GalScreen luminescence, 90 h | inhibition, % at 8.35 µM | actives 72% (n = 5,600);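 active = mean replicate inhibition above about 95% and at least 55% of replicates individually reaching it, limit read from the data; inconclusive = only one of the two criteria is met; inactive = neither criterion is met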
T cruzi growth-3: inhibitors of intracellular T. cruzi replication, confirmation, NIH3T3 host cells, beta-gal parasites, cherry-pick, set 2; T. cruzi beta-gal in NIH3T3, GalScreen luminescence, 90 h; inhibition, % at 2.09 µM; actives 21% (n = 5,600); shares compounds with T cruzi growth-1;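 active = mean inhibition above about 95%, with at least 55% of replicates also reaching it, limit read from the data; inconclusive = meets just one of the two conditions; inactive = meets neither condition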;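 also: plate controls were neutral control median for no effect and positive control median for full effect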
NIH3T3 tox: cytotoxicity in mouse NIH/3T3 fibroblasts, confirmation, cytotoxicity control for T. cruzi proliferation inhibitor project, cell-based, cherry-pick, single point; shares compounds with T cruzi growth-1; NIH/3T3 viability, CellTiter-Glo ATP luminescence, 90 h; cytotoxicity (signal decrease), % at 8.35 µM; actives 14% (n = 5,600); AID 651742, 2012;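 active = mean signal decrease across replicates above about 35% based on untreated-well scatter, with enough replicates individually passing, limit read from the data; inconclusive = no rule stated though some were filed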;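 also: 0% = median of neutral control wells and 100% = median of positive control wells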
3T3 cytotox 2: NIH/3T3 fibroblast cytotoxicity, confirmation, cytotoxicity control, cell-based, cherry-pick, single point, set 2. shares compounds with T cruzi growth-1. NIH/3T3 viability, CellTiter-Glo ATP luminescence, 90 h. inhibition, % at 24.9 µM. actives 56% (n = 5,600);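 active = mean loss of cell viability signal at or above a set limit, and enough replicates individually reaching it; inconclusive = meets only the mean limit or only the replicate share; inactive = meets neither condition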;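 also: 0% = median of neutral control wells and 100% = median of positive control wells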
The depositor's hits bear a star; ? = inconclusive; . = no result shown.

SMILES | Pf Dd2 growth | C diff growth | T cruzi growth-1 | T cruzi growth-2 | T cruzi growth-3 | NIH3T3 tox | 3T3 cytotox 2
CNC[C@H]1Oc2cc(C#CCC3CCCC3)ccc2S(=O)(=O)N([C@@H](C)CO)C[C@@H]1C | -66 | 26 | ? | -27 | -20 | -2 | -6
C[C@@H]1CN([C@@H](C)CO)C(=O)c2cc(NC(=O)Nc3ccc(F)cc3)ccc2O[C@@H](C)CCCCO[C@@H]1CN(C)S(=O)(=O)c1ccccc1 | -84* | 10 | 103* | 70 | -13 | 7 | 10
COc1ccc(NC(=O)Nc2ccc3c(c2)C(=O)N([C@@H](C)CO)C[C@@H](C)[C@H](CN(C)C(=O)Nc2cccc4ccccc24)OCCCC[C@@H](C)O3)cc1 | -35 | -1 | -2 | . | . | . | .
CC(C)NC(=O)N[C@H]1CC[C@H](CCN)O[C@H]1CO | 26 | . | 9 | . | . | . | .
COc1cccc(C(=O)Nc2ccc3c(c2)C(=O)N(C)C[C@@H](OC)[C@H](C)CN(C(=O)C2CCCC2)[C@@H](C)CO3)c1 | . | . | 75 | . | . | . | .
C/C=C/c1ccc2c(c1)O[C@H](CN(C)C(=O)NC1CCCC1)[C@H](C)CN([C@@H](C)CO)S2(=O)=O | 26 | 1 | . | . | . | . | .
CCS(=O)(=O)NCC[C@@H]1CC[C@@H](NC(=O)Nc2ccccc2)[C@H](CO)O1 | -41 | -5 | 3 | . | . | . | .
C[C@@H]1CN([C@H](C)CO)C(=O)c2cc(NC(=O)Cc3ccccc3)ccc2O[C@@H]1CN(C)Cc1ccc(-c2ccccc2)cc1 | -5 | -1 | 114* | 113* | 83 | 19 | 78*
O=C(NCCCN1CCOCC1)[C@H]1N[C@H]2c3ccc(C4=CCCCC4)c(=O)n3C[C@H]2[C@@H]1CO | 7 | -2 | ? | -19 | -15 | -9 | 0
COCC(=O)Nc1ccc2c(c1)C(=O)N(C)C[C@H](OC)[C@@H](C)CN(CCC(F)(F)F)[C@H](C)CO2 | 0 | . | 11 | . | . | . | .
C[C@@H]1CN([C@@H](C)CO)S(=O)(=O)c2ccc(-c3ccccc3)cc2O[C@H]1CN(C)CC1CCCC1 | -78 | 9 | 96* | 97* | 106* | 58* | 104*
CC(C)NC(=O)N(C)C[C@@H]1Oc2cc(C#Cc3ccc(F)cc3)ccc2S(=O)(=O)N([C@@H](C)CO)C[C@@H]1C | -45 | 11 | 114* | 107* | 66 | 21 | ?
COc1ccc(C#Cc2ccc([C@@H]3[C@H]4CN(C(=O)Nc5cccc(F)c5)CCCCN4[C@H]3CO)cc2)cc1 | -51 | 53 | 68 | . | . | . | .
Cc1noc(C)c1S(=O)(=O)Nc1ccc2c(c1)C(=O)N([C@@H](C)CO)C[C@H](C)[C@H](CN(C)S(=O)(=O)c1ccc(Cl)cc1)O2 | -7 | -5 | -21 | . | . | . | .
COc1ccc2c3c(n(C)c2c1)[C@H](CO)NCC31CN(C(=O)c2ccc(F)cc2)C1 | 12 | 4 | . | . | . | . | .
CC=Cc1ccc2n(c1=O)C[C@@H]1[C@@H](CO)[C@H](C(=O)Nc3ccc(-c4ccccc4)cc3)[C@H]2N1C(=O)CC (mixture of isomers) | . | -38 | 135* | 103* | 13 | 24 | 48*
Cn1cnc(S(=O)(=O)N2CCCCN3[C@H](CO)[C@H](c4ccc(-c5ccc(F)cc5)cc4)[C@H]3C2)c1 | 44 | -4 | ? | ? | 18 | 19 | 41*
Cc1ccccc1-c1cnc2c(c1)C(=O)N([C@H](C)CO)C[C@H](C)[C@@H](CN(C)CC1CCOCC1)O2 | 37 | 5 | 60 | . | . | . | .
CC(C)CC#Cc1cnc2c(c1)C(=O)N([C@H](C)CO)C[C@@H](C)[C@@H](CN(C)S(=O)(=O)c1cn(C)cn1)O2 | 16 | -1 | 49 | . | . | . | .
COCC(=O)N1C[C@H](C)[C@H](OC)CN(C)C(=O)c2ccc(NC(=O)Nc3ccccc3)cc2OC[C@H]1C | 0 | . | . | . | . | . | .
CO[C@@H]1CN(C)C(=O)c2cc(NC(=O)c3ccc(-c4ccccc4)cc3)ccc2OC[C@H](C)NC[C@@H]1C | -76 | . | . | . | . | . | .
